Pf growth 96h: P. falciparum growth inhibition at 96 hour, primary screen for plastid delayed-death inhibitors; Potency, µM (highest dose often 28.7 µM), for inactives: at the highest dose activity change, negative = inhibition, most hits filed as inhibitors; P. falciparum luciferase reporter growth, 96 h; AID 504834; 320,000 tested, 6.9% active; further: potency means the concentration at half of the fitted maximal effect; on the % scale 0 is the no-effect control and ±100 the full control effect
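Cell-based qHTS: luciferase-tagged P. falciparum in erythrocytes (2% hematocrit, 0.05% parasitemia final) incubated with compounds for 96 hours, 37 C, 5% CO2; luciferase detection reagent then added and luminescence measured.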
CHX counter: counter-screen hit for Shiga toxin inhibitors, cycloheximide. max response, %. 300,000 tested, 12% active. AID 2314. cell reporter, cycloheximide protein synthesis inhibition counterscreen; in the data active means max response mostly above about 13%, no sharp cut-off; inactive means mostly below about 14%; further: read at 38.3 µM for the half of the compounds with a filed dose; 0% is about no effect
Pf growth 48h: P. falciparum growth inhibition at 48 hours (one generation). Potency, µM (top dose mostly 28.7 µM), inactives show top-dose activity change, negative = inhibition, most hits filed as inhibitors. 310,000 tested, 5.9% active. P. falciparum luciferase growth in erythrocytes, 48 h; further: potency means the concentration at half of the fitted maximal effect; on the % scale 0 is the no-effect control and ±100 the full control effect
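Cell-based growth assay: transgenic P. falciparum expressing firefly luciferase, cultured in red cells within RPMI 1640 containing 0.5% w/v Albumax, 24 mM bicarbonate and gentamycin. A drop in luciferase activity indicates inhibition.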
HCV inh: HCV inhibition | Potency, µM (series often up to 41.8 µM), without a hit: at the top dose activity change, negative = inhibition, actives largely listed as inhibitors | Huh7.5.1 HCVcc-Cre infection, luciferase reporter, 44 h | 340,000 tested, 3.4% active | AID 651820; further: potency means the concentration at half of the fitted maximal effect; on the % scale 0 is the no-effect control and ±100 the full control effect
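Compounds are dispensed onto cells plated 4 h earlier at 1,000 per well, with HCVcc-Cre virus (about 0.5 moi) added next. Following 44 h of culture, luminescent signal is measured for 15 sec after 15 min with substrate at room temperature.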
HCMV inh: blocks human cytomegalovirus replication; HFF cells, HCMV-luciferase reporter, 72 h; active compounds read low; 410,000 tested, 4.5% active; AID 1259415; activity change, negative = inhibition, % at 57.5 µM; in the data active means activity change below about -60%; inconclusive means no clear call, values can overlap the other calls; inactive means above about -39%; further: on the % scale 0 is the no-effect control and ±100 the full control effect
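After 16 h attachment at 37C, HFF cells received test compound and HCMV-luciferase (1 PFU/cell); reporter luminescence read 72 h later, data normalized against buffer-only and known inhibitor Salinomycin.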
Shiga toxin inh: inhibitors of Shiga toxin in Vero cells; Vero cells, Shiga toxin protein synthesis inhibition reporter; inhibition, % at 38.7 µM; 290,000 tested, 9.2% active; in the data active means inhibition mostly above about 28%, no sharp cut-off; inactive means mostly below about 43%; further: 0% is about no effect
An asterisk follows results filed as active. In the library only some 21% were active in any assay of this set; here they are far more common. Unless noted, the call rests on the fitted dose curve; in most records, active means well fitted inhibition curve with a large enough effect; inconclusive means small, poorly fitted or top-dose-only effect, or another doubt; inactive means no such curve, though single readings can be large or run the other way.

What do the screens show for `CCC(=O)Nc1nnc(-c2ccco2)o1`?
Pf growth 96h: 11%; CHX counter: -5; HCV inh: 9%; HCMV inh: -17; Shiga toxin inh: -9

How did COc1ccc(CNC(=O)c2cc(-c3ccc(OC)cc3)on2)cc1 do in these assays?
HCMV inh: 2

How did O=C(Nc1ccc(F)c(Cl)c1)c1cc(S(=O)(=O)NCc2ccc3c(c2)OCO3)ccc1F do in these assays?
HCMV inh: -27

What do the screens show for `Cc1ccc(C(=O)Nc2ccccc2NC(=O)c2ccc(C)o2)o1`?
Pf growth 96h: 10%; CHX counter: 2; Pf growth 48h: 18%; HCV inh: -6%; HCMV inh: -7; Shiga toxin inh: 2

How did Oc1ccc(C=NNc2nc3ccccc3s2)c(O)c1 do in these assays?
HCV inh: inconclusive; HCMV inh: -63*

What do the screens show for `Cc1cccc(S(=O)(=O)Nc2ccc(-c3cn4ccccc4n3)cc2)c1`?
Pf growth 96h: inconclusive; CHX counter: 13*; Pf growth 48h: 48%; HCV inh: 9%; HCMV inh: -3; Shiga toxin inh: 18

How did CCOC(=O)/C(=C\C=C1/Sc2cc(OCC)c(OCC)cc2N1CC)C(C)=O do in these assays?
Pf growth 96h: inconclusive; CHX counter: -2; Pf growth 48h: inconclusive; HCV inh: inconclusive; HCMV inh: 18; Shiga toxin inh: 14

How did CCCC(=O)NC(c1ccccc1Cl)c1ccc2cccnc2c1O (centres undefined) do in these assays?
Pf growth 96h: inconclusive; CHX counter: 1; Pf growth 48h: inconclusive; HCV inh: 2µM*; HCMV inh: -97*; Shiga toxin inh: 7

How did Cc1ccc(C)c(Cn2nc3c4ccccc4n(Cc4ccccc4)cc-3c2=O)c1 do in these assays?
Pf growth 96h: 10%; CHX counter: -7; Pf growth 48h: 13µM*; HCV inh: 0%; HCMV inh: 22; Shiga toxin inh: -4

What do the screens show for `CCCCCCc1cc2cc(C(=O)OCC)c(=O)oc2cc1O`?
Pf growth 96h: 1.5µM*; CHX counter: 1; Pf growth 48h: 1.7µM*; HCV inh: -8%; HCMV inh: -4; Shiga toxin inh: -10

Results for Cc1cc(C)cc(N(C(=O)c2csnn2)C(C(=O)NC(C)(C)C)c2ccncc2)c1 (centres undefined) ?
Pf growth 96h: inconclusive; CHX counter: -1; Pf growth 48h: 5%; HCV inh: 9%; HCMV inh: -8; Shiga toxin inh: -4

Results for CC(NC(=O)c1cccc(N2CCCC2=O)c1)c1ccc2c(c1)OCCO2 (centres undefined) ?
Pf growth 96h: 12µM*; CHX counter: -2; Pf growth 48h: inconclusive; HCV inh: 3%; HCMV inh: -9; Shiga toxin inh: -2

How did N=c1n(Cc2ccccc2)c2ccccc2n1CC(O)COc1ccccc1 (centres undefined) do in these assays?
Pf growth 96h: 9.3µM*; CHX counter: -8; Pf growth 48h: 15µM*; HCV inh: 14µM*; HCMV inh: inconclusive; Shiga toxin inh: -15

What do the screens show for `CCOC(=O)c1sc(N/N=C/c2ccc(N(C)C)cc2)nc1C`?
Pf growth 96h: inconclusive; CHX counter: 6; Pf growth 48h: -22%; HCV inh: -5%; HCMV inh: 58; Shiga toxin inh: 9

How did COCCNC(=O)[C@@H]1[C@@H](CO)[C@@H]2Cn3c(cccc3=O)[C@H]1N2Cc1cccc(Cl)c1 do in these assays?
HCMV inh: -4

What do the screens show for `CC(=O)c1sc(N/N=C\c2ccc(Br)cc2)nc1C`?
Pf growth 96h: inconclusive; CHX counter: 72*; Pf growth 48h: 0%; HCV inh: -17%; HCMV inh: -14; Shiga toxin inh: active

How did O=C1C2=C(Nc3ccccc3SC2c2ccc(Cl)c(Cl)c2)c2ccccc21 (centres undefined) do in these assays?
HCMV inh: -100*

What do the screens show for `Cc1ccc(-c2n[nH]c3c2C(c2cccs2)N(c2ccc(Cl)cc2)C3=O)cc1` (centres undefined)?
HCMV inh: -105*

What do the screens show for `O=C(Nc1cccc(F)c1)c1ccc2c(c1)OCO2`?
Pf growth 96h: -9%; CHX counter: 59*; Pf growth 48h: 188%; HCV inh: -3%; HCMV inh: 33; Shiga toxin inh: 69*

Results for Cc1ccc(O)c(NC(=S)NC(=O)C(C)C)c1 ?
Pf growth 96h: 3%; CHX counter: 16*; Pf growth 48h: 16%; HCV inh: 0%; HCMV inh: 37; Shiga toxin inh: 52*

Results for CCCCn1nnnc1C1(C)CCC(=O)N1CC1CCCCC1 (centres undefined) ?
HCMV inh: -3

How did CCOC(=O)N1CCC(NC(=O)C2CCCN(Cc3nc(-c4ccc(CC)cc4)oc3C)C2)CC1 (centres undefined) do in these assays?
Pf growth 96h: -4%; CHX counter: 2; Pf growth 48h: inconclusive; HCV inh: 2.5µM*; HCMV inh: -87*; Shiga toxin inh: 4

What do the screens show for `COc1ccc(C2CC(c3ccc(Cl)cc3)=NN2c2ccc(S(N)(=O)=O)cc2)cc1` (centres undefined)?
HCV inh: inconclusive; HCMV inh: 13

Results for CC1CCN(C(=O)Cn2c3ccccc3c3nc4n(c(=O)c32)CCCS4)CC1 ?
Pf growth 96h: 6%; CHX counter: -3; Pf growth 48h: -10%; HCV inh: 8%; HCMV inh: -61*; Shiga toxin inh: 2
